The values below come from PubChem BioAssay (NCATS).

The structures appear in SMILES notation. Results filed as inconclusive are left out. A number with no mark means an inactive call. Activity calls are given as the source filed them. Calls follow the shape of the dose curve; as a rule, active = well fitted curve in the direction sought with a large enough effect; inconclusive = small, poorly fitted or top-dose-only effect, or another doubt; inactive = no such curve, though single readings can be large; an effect the other way counts as inactive or inconclusive.

Assay [1] is described as follows: qHTS of pediatric cancer cell lines to identify multiple opportunities for drug repurposing: Primary screen for control Hh wild type fibroblast cells (AID 1347106). Also: nearly all actives have a fitted effect of over 55% in size. Also: potency is read from the fitted curve at half-maximal effect. The essentials:
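Cells (500-1,000/well) in growth media were settled 5 h at 37 degrees C, then given compounds for 48 h. Viability was read as CellTiter-Glo luminescence. Primary runs used MIPE at 11 points (0.78 nM-46 µM) and NPC at 8 points (0.59 nM-46 µM); follow-ups used 11 points.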

Assay [2] can be described thus: qHTS of pediatric cancer cell lines to identify multiple opportunities for drug repurposing: Primary screen for Rh30 cells (AID 1347107). Also: nearly all actives have a fitted effect of over 75% in size. Also: potency is read from the fitted curve at half-maximal effect. The method, boiled down:
(§1)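 Viability after 48 h compound treatment at 37C, 500-1,000 cells/well, read as ATP luminescence with CellTiter-Glo. Primary screens used 11-point (MIPE, 0.78 nM-46 µM) or 8-point (NPC, 0.59 nM-46 µM) final concentrations; follow-up screens used 11-point dilutions.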
In general terms: Quantitative high-throughput screening tests each substance at several concentrations.

A short description of assay [3]: qHTS of pediatric cancer cell lines to identify multiple opportunities for drug repurposing: Primary screen for Rh41 cells (AID 1347108). Also: nearly all actives have a fitted effect of over 70% in size. Also: potency is read from the fitted curve at half-maximal effect. The essentials: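 Readout: CellTiter-Glo luminescence, 48 h treatment. Controls DMSO (neutral) and bortezomib 2.3 µM final (positive). Potency and efficacy taken from primary-screen concentration-response curves.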
A short description of assay [4]: qHTS of pediatric cancer cell lines to identify multiple opportunities for drug repurposing: Confirmatory screen for A673 cells (AID 1347110). Also: nearly all actives have a fitted effect of over 65% in size. Also: potency is read from the fitted curve at half-maximal effect. The method, boiled down: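 Forty-eight-hour viability assay. Follow-up compounds ran at 11-point dilutions; positive control bortezomib at 2.3 uM final, neutral control DMSO.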
Assay [5] is described as follows: qHTS of pediatric cancer cell lines to identify multiple opportunities for drug repurposing: Confirmatory screen for SK-N-MC cells (AID 1347111).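 Also: potency is read from the fitted curve at half-maximal effect; cells exposed to compound for 48 h before the readout; nearly all actives have a fitted effect of over 70% in size.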 The method, boiled down:
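SK-N-MC cells at 500-1,000 cells/well in growth media were pre-incubated 5 h, then exposed to compounds at 11-point dilutions for 48 h at 37 degrees C, 5% CO2. Viability was read as CellTiter-Glo luminescence.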

A short description of assay [6]: qHTS of pediatric cancer cell lines to identify multiple opportunities for drug repurposing: Confirmatory screen for BT-12 cells (AID 1347112). Also: nearly all actives have a fitted effect of over 55% in size. Also: potency is read from the fitted curve at half-maximal effect. The method, boiled down: as §1
Assay [7] in a line: qHTS of pediatric cancer cell lines to identify multiple opportunities for drug repurposing: Confirmatory screen for LAN-5 cells (AID 1347113). Also: nearly all actives have a fitted effect of over 65% in size. Also: potency is read from the fitted curve at half-maximal effect. The essentials: as §1
Assay [8] can be described thus: qHTS of pediatric cancer cell lines to identify multiple opportunities for drug repurposing: Confirmatory screen for DAOY cells (AID 1347114). Also: nearly all actives have a fitted effect of over 65% in size. Also: potency is read from the fitted curve at half-maximal effect. The method, boiled down:
(§2)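 Viability measured as metabolically active cells via CellTiter-Glo luminescence following 48 hours of compound exposure, 11-point dilutions in confirmatory testing. 500-1,000 cells/well plated 5 hours before dosing; controls were DMSO and 2.3 µM bortezomib.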

A short description of assay [9]: qHTS of pediatric cancer cell lines to identify multiple opportunities for drug repurposing: Confirmatory screen for NB-EBc1 cells (AID 1347115). Also: potency is read from the fitted curve at half-maximal effect; nearly all actives have a fitted effect of over 45% in size. The method, boiled down: as §1
Assay [10] can be described thus: qHTS of pediatric cancer cell lines to identify multiple opportunities for drug repurposing: Confirmatory screen for SJ-GBM2 cells (AID 1347116). Also: nearly all actives have a fitted effect of over 60% in size. Also: potency is read from the fitted curve at half-maximal effect. The essentials:
as §2

Assay [11] can be described thus: qHTS of pediatric cancer cell lines to identify multiple opportunities for drug repurposing: Confirmatory screen for BT-37 cells (AID 1347117). Also: nearly all actives have a fitted effect of over 55% in size. Also: potency is read from the fitted curve at half-maximal effect. The method, boiled down:
as §1

Assay [12] can be described thus: qHTS of pediatric cancer cell lines to identify multiple opportunities for drug repurposing: Confirmatory screen for TC32 cells (AID 1347118). Also: potency is read from the fitted curve at half-maximal effect; nearly all actives have a fitted effect of over 65% in size. The essentials:
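TC32 cells, 500-1,000/well in growth medium, compound-treated 48 h at 37 °C; viability from CellTiter-Glo luminescence. Primary screen: MIPE 11-point (0.78 nM–46 µM final), NPC 8-point (0.59 nM–46 µM final); confirmatory at 11-point dilutions.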

The nature of assay [13]: qHTS of pediatric cancer cell lines to identify multiple opportunities for drug repurposing: Confirmatory screen for MG 63 (6-TG R) cells (AID 1347119). Also: nearly all actives have a fitted effect of over 55% in size. Also: potency is read from the fitted curve at half-maximal effect. The method, boiled down: as §1
A short description of assay [14]: qHTS of pediatric cancer cell lines to identify multiple opportunities for drug repurposing: Confirmatory screen for U-2 OS cells (AID 1347122). Also: nearly all actives have a fitted effect of over 65% in size. Also: potency is read from the fitted curve at half-maximal effect. The method, boiled down:
as §1

The nature of assay [15]: qHTS of pediatric cancer cell lines to identify multiple opportunities for drug repurposing: Confirmatory screen for Rh41 cells (AID 1347123).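 Also: potency is read from the fitted curve at half-maximal effect; 48 h compound exposure; nearly all actives have a fitted effect of over 60% in size.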 The method, boiled down:
as §1

Assay [16] is described as follows: qHTS of pediatric cancer cell lines to identify multiple opportunities for drug repurposing: Confirmatory screen for RD cells (AID 1347124). The method, boiled down: as §1
Assay [17] in a line: qHTS of pediatric cancer cell lines to identify multiple opportunities for drug repurposing: Confirmatory screen for Rh18 cells (AID 1347125). The method, boiled down: as §1
Assay [18] is described as follows: qHTS of pediatric cancer cell lines to identify multiple opportunities for drug repurposing: Confirmatory screen for Rh30 cells (AID 1347126). The essentials: as §1
Assay [19] in a line: qHTS of pediatric cancer cell lines to identify multiple opportunities for drug repurposing: Confirmatory screen for NB1643 cells (AID 1347109). Also: nearly all actives have a fitted effect of over 45% in size. The essentials:
as §1

A short description of assay [20]: qHTS of pediatric cancer cell lines to identify multiple opportunities for drug repurposing: Confirmatory screen for control Hh wild type fibroblast cells (AID 1347121). Also: nearly all actives have a fitted effect of over 70% in size. The method, boiled down:
as §1

For the compound `O=C(O)CO.[NH2-].[NH2-].[Pt+2]`, the Potency result in [1], in assay [2] and in assay [3] was “inactive” throughout.

For `OCc1ccc(-c2ccc(-c3ccc(CO)s3)o2)s1`, the Potency result in assay [1] was “inactive”. Moreover, the Potency is 16.6 µM (active) in assay [2] and 7.43 µM (active) in assay [3].

As to `Clc1ccc2ncc(-c3cccc(NC4CNC4)n3)n2c1`, the Potency result in [1] was “inactive”.

As for `COC(=O)C1=C(C)NC(C)=C(C(=O)OCCN2CCN(C(c3ccccc3)c3ccccc3)CC2)C1c1cccc([N+](=O)[O-])c1` (centres undefined), the Potency result in assay [1] and in assay [2] was “inactive” throughout.

Regarding `CCCCN1CCC(CNC(=O)c2c3n(c4ccccc24)CCCO3)CC1`, the Potency in assay [1] is 1.18 µM (active). Moreover, the Potency result in [2] was “inactive”.

Regarding `COC(=O)C[C@](O)(CCCC(C)(C)O)C(=O)O[C@@H]1C(OC)=C[C@]23CCCN2CCc2cc4c(cc2[C@H]13)OCO4`, in assay [1], the Potency entry is “inactive”.

Turning to `O=c1c2ccccc2nc2n1CCc1c-2[nH]c2ccccc12`, the Potency result in assay [1], in [2] and in [3] was “inactive” throughout.

In the case of `O=C(C=Cc1c(C(=O)O)[nH]c2cc(Cl)cc(Cl)c12)Nc1ccccc1`, the Potency result in assay [1], in assay [2] and in [3] was “inactive” throughout.

As for `Cn1c2cc(S(C)=O)sc2c2cnn(Cc3cccc(N)c3)c(=O)c21` (centres undefined), the Potency entry in assay [1] and in [2] was “inactive” each time.

`CN1CCC(CNc2ccc3ncc(-c4cccc(OC(F)(F)F)c4)n3n2)CC1`: the Potency was 18.7 µM (active) in assay [1], 23.5 µM (active) in assay [2] and 18.7 µM (active) in assay [3].

With `COc1cc2c(Oc3ccc(-c4cnc(Nc5ccc(F)cc5)n(C)c4=O)cc3F)ccnc2cc1OCCCN1CCOCC1`, the Potency in assay [1] is 23.5 µM (active); in assay [2] it was 9.35 µM (active); in assay [3] it was 4.69 µM (active); in assay [4], 4.14 µM (active); in [5], 2.93 µM (active); in assay [6] it was 20.8 µM (active). Also, the Potency in assay [7] was 7.37 µM (active); in [8], 11.7 µM (active); in assay [9], 18.5 µM (active); in [10] it was 14.7 µM (active); in assay [11] it was 18.5 µM (active); in [12] it was 2.93 µM (active). For the same compound, the Potency in assay [13] is 2.93 µM (active); in [14], 4.65 µM (active); in [15] it was 3.69 µM (active); in [16] it was 11.7 µM (active); in assay [17] it was 8.27 µM (active); in assay [18], 4.65 µM (active).

For the compound `CC(C)(O)CCc1ccc(OCc2cc(-c3cccc(OC(F)F)c3)c3ncccc3c2)cc1`, the Potency result in assay [1], in [2] and in assay [3] was “inactive” throughout.

`O=c1[nH]c(=O)n(C2CCCO2)cc1F` (centres undefined): the Potency entry in assay [1], in assay [2] and in assay [3] was “inactive” each time.

With `C=CC(=O)Nc1cc2c(Nc3ccc(F)c(Cl)c3)ncnc2cc1OCCCN1CCOCC1`, the Potency result in assay [1] is “inactive”. Further, the Potency in [2] and in assay [3] was 18.7 µM (active) each time.

For the compound `COc1cccc(Nc2c(C(N)=O)cnc3c(C)cc(S(=O)(=O)c4cccc(C(=O)N(C)C)c4)cc23)c1`, the Potency result in assay [1], in [2], in [3], in assay [19], in [4] and in assay [6] was “inactive” throughout. Further, the Potency result in [7], in assay [8], in assay [10], in [11], in [13] and in [20] was “inactive” in each case. In addition, the Potency result in [14] is “inactive”. In addition, the Potency in assay [12] was 0.512 µM (active).
